Active and inactive are the calls of the source. Unless noted, no rule for the calls is given here.
Experiments:
[1] = tested on: Wnt5a (protein binding on small-molecule microarray); assay: small molecules binding Wnt5a protein – biophysical, small-molecule microarray, 635/667 nm fluorescence, primary screen (AID 1142); settings: 635 nm fluorescence, higher = more signal;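 also: fluorescence read at 667 nm with signal to noise per printed feature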
[2] = ATP-based viability of Huh7 replicon cells – cell-based, CellTiter-Glo luminescence, basal, 48 h, cytotoxicity control for HCV replication inhibitor project, primary screen (AID 1143); settings: higher = more signal, called active from +8 up or from −8 down;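 also: Huh7 hepatoma cells carrying a hepatitis C replication reporter with no stimulus; test concentration not given here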
[3] = Pseudomonas biofilm growth suppression – PAO1 strain, BacTiter-Glo luminescence, LB-PBS, primary screen (AID 1144); settings: P. aeruginosa PAO1 biofilm, 12 h, higher = more signal
[4] = basal CRE-LacZ reporter activity in PC12 – cell-based, unstimulated, primary screen (AID 1145); settings: no forskolin, luminescence, 4.5 h, higher = more signal, called active from +8 up or from −8 down
[5] = forskolin-driven CRE-LacZ activity in PC12 – cell-based, CRE-LacZ reporter, forskolin-stimulated, primary screen (AID 1146); settings: luminescence, 4.5 h, higher = more signal, called active from +8 up or from −8 down;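 also: PC12 cells with 6xCRE LacZ reporter stimulated by forskolin 10 µM; beta-galactosidase reporter signal reflecting CREB driven transcription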
[6] = biological target: Streptavidin (Streptomyces avidinii) (UniProt P22629); assay: compounds binding control protein streptavidin – biophysical, small-molecule microarray, 635/667 nm fluorescence, artefact control for SMM compound annotation, primary screen (AID 1147); settings: higher = more signal;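 also: signal reflects streptavidin binding to arrayed compounds as a control protein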
Sequence of Streptavidin (Streptomyces avidinii) (P22629 whole entry, looked up): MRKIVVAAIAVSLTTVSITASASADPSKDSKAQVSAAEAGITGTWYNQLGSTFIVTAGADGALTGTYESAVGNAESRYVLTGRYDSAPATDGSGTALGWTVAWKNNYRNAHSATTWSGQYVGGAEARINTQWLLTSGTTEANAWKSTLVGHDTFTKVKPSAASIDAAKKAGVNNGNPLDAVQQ

[7] = probe aInhba binding on compound microarray – biochemical, small-molecule microarray, 635/667 nm fluorescence, primary screen (AID 1148); settings: higher = more signal;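 also: score merges 667nm spot fluorescence with signal-to-noise for antibody binding to printed compounds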
[8] = biological target: Torsin-1A (Homo sapiens) (UniProt O14656); assay: TOR1A wild-type binding on microarray – cell lysate, small-molecule microarray, lysate, 635/667 nm, primary screen (AID 1149); settings: COS7 hTOR1A-WT lysate, 635 nm fluorescence, higher = more signal
Sequence of Torsin-1A (Homo sapiens) (O14656 whole entry, looked up): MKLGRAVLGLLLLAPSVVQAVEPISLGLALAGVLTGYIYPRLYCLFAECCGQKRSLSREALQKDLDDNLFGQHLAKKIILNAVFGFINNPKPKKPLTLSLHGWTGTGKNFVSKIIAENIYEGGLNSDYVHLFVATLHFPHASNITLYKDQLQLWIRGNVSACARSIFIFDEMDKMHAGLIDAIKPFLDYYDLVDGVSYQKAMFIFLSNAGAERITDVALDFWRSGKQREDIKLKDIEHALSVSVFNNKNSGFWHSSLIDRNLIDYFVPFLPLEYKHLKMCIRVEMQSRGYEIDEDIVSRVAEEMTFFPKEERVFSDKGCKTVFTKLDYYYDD

[9] = biological target: Torsin-1A (Homo sapiens) (UniProt O14656); assay: torsin A mutant lysate binding on microarrays – cell lysate, small-molecule microarray, COS7 lysate, 635/667 nm fluorescence, primary screen (AID 1150); settings: COS7 hTOR1A mutant lysate, 635 nm fluorescence, higher = more signal;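 also: score pools 667 nm emission and signal to noise measuring lysate protein binding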
[10] = tested on: Sonic hedgehog protein (Shh); assay: Sonic hedgehog microarray binding compounds – biochemical, small-molecule microarray, 635/667 nm fluorescence, primary screen (AID 1151); settings: 635 nm fluorescence, higher = more signal;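 also: Shh protein binding to compounds spotted on small-molecule microarray slides; score combines spot fluorescence intensity with signal-to-noise across triplicate slides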

Structure (SMILES)	composite z-score [1]	z-score [2]	z-score [3]	z-score [4]	z-score [5]	composite z-score [6]	composite z-score [7]	composite z-score [8]	composite z-score [9]	composite z-score [10]
COCCCNC(=O)[C@]1(Cc2ccccc2N=[N+]=[N-])N=C(c2ccc(OCCCO)cc2)O[C@@H]1c1ccccc1	0.637	-3.94 (inactive)	0.542 (inactive)	1.76 (inactive)	-1.66 (inactive)	1.58	0.974	0.303	1.09	-0.223
C=CC[C@H](O)c1ccc(O)c(F)c1	-0.863	-0.48 (inactive)	-0.955 (inactive)	-0.0392 (inactive)	-0.535 (inactive)	-1.39	-0.0429	-3.98	-1.66	-1.11
C=C(C(=O)CC[C@@H](OC(=O)c1cccnc1)c1cccc(OCCO)c1)C(C)C	0.222	-2.97 (inactive)	-0.372 (inactive)	1.67 (inactive)	-1.24 (inactive)	-0.0835	-0.0736	-0.0348	-0.234	1.72
C=CCC(OC(C)=O)[C@@H]1[C@@H](N(Cc2ccc(-c3ccccc3)cc2)C(=O)Cc2ccc(OC)cc2)c2cc(OCCCO)ccc2N1C(=O)c1ccc2ccccc2c1 (stereo not given in full)	-0.0966	-1.35 (inactive)	0.832 (inactive)	1.37 (inactive)	0.385 (inactive)	1.14	-0.153	-0.137	-0.451	0.234
COC(=O)[C@]1(Cc2ccccc2CN=[N+]=[N-])N=C(c2ccc(OCCCO)cc2)O[C@@H]1c1ccccc1N=[N+]=[N-]	0.786	-5.02 (inactive)	-0.332 (inactive)	3.72 (inactive)	0.335 (inactive)	-0.174	0.0082	-0.0005	-0.147	0.336
CC[C@@H](O[Si](C#C[Si](C(C)C)(C(C)C)C(C)C)(C(C)C)C(C)C)c1cn([C@H](CO)Cc2ccccc2)nn1	-0.142	0.0926 (inactive)	-0.805 (inactive)	-0.607 (inactive)	-0.038 (inactive)	0.391	0.0104	0.0922	-0.209	1.24
COC(=O)C1(CC(C)C)C=C2C(=C(C)C(=O)C2C)CN1 (stereo not given)	0.392	-0.109 (inactive)	0.142 (inactive)	0.0041 (inactive)	2.32 (inactive)	0.351	1.17	0.0384	0.276	-0.645

— PubChem BioAssay
